Laboratory results reported in ChEMBL document CHEMBL2218924, “A broad activity screen in support of a chemogenomic map for kinase signalling research and drug discovery” (Biochem J, 2013).

Tests used:
[1] = molecular target: MAP kinase-activated protein kinase 2 (Homo sapiens) (UniProt P49137); details: at 10 µM
[2] = molecular target: MAP kinase-activated protein kinase 3 (Homo sapiens) (UniProt Q16644); details: at 10 µM
[3] = molecular target: Serine/threonine-protein kinase MARK1 (Homo sapiens) (UniProt Q9P0L2); details: at 1 µM
Serine/threonine-protein kinase MARK1 (Homo sapiens), sequence (Q9P0L2 whole entry, looked up): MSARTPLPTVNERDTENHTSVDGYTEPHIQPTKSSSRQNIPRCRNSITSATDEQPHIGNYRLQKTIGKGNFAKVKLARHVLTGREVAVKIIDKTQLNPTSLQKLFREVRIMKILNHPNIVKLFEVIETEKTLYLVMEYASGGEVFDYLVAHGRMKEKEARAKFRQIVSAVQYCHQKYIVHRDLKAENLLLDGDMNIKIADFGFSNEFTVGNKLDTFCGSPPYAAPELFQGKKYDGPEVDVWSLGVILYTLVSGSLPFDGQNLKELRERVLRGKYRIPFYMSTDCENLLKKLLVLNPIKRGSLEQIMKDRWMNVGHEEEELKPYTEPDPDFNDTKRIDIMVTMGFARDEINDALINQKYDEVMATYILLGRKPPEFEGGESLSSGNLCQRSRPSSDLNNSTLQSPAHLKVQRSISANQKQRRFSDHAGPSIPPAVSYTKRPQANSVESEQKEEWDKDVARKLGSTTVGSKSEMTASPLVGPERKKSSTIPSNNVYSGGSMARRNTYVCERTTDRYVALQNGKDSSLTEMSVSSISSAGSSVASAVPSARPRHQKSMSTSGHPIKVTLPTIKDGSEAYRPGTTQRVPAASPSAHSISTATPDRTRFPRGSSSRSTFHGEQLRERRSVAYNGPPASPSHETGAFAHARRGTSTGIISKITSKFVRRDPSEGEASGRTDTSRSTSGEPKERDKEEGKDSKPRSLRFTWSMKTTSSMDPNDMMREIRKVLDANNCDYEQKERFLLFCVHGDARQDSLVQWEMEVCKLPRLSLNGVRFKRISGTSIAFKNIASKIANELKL

[4] = molecular target: Serine/threonine-protein kinase MARK1 (Homo sapiens) (UniProt Q9P0L2); details: at 10 µM
[5] = molecular target: Dual specificity mitogen-activated protein kinase kinase 1 (Homo sapiens) (UniProt Q02750); details: at 1 µM
Dual specificity mitogen-activated protein kinase kinase 1 (Homo sapiens), sequence (Q02750 whole entry): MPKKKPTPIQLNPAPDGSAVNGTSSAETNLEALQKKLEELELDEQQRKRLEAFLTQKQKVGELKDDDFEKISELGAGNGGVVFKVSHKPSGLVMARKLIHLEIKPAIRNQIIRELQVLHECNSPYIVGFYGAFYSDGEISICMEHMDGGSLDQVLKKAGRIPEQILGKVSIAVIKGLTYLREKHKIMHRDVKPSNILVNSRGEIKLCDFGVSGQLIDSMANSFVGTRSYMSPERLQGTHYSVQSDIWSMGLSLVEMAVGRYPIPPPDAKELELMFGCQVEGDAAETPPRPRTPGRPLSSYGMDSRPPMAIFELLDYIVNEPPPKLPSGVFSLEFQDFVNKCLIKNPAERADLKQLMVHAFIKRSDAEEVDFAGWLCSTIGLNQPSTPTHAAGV

[6] = molecular target: Dual specificity mitogen-activated protein kinase kinase 1 (Homo sapiens) (UniProt Q02750); details: at 10 µM
[7] = molecular target: Maternal embryonic leucine zipper kinase (Homo sapiens) (UniProt Q14680); details: at 1 µM
Maternal embryonic leucine zipper kinase (Homo sapiens), sequence (Q14680 whole entry, looked up): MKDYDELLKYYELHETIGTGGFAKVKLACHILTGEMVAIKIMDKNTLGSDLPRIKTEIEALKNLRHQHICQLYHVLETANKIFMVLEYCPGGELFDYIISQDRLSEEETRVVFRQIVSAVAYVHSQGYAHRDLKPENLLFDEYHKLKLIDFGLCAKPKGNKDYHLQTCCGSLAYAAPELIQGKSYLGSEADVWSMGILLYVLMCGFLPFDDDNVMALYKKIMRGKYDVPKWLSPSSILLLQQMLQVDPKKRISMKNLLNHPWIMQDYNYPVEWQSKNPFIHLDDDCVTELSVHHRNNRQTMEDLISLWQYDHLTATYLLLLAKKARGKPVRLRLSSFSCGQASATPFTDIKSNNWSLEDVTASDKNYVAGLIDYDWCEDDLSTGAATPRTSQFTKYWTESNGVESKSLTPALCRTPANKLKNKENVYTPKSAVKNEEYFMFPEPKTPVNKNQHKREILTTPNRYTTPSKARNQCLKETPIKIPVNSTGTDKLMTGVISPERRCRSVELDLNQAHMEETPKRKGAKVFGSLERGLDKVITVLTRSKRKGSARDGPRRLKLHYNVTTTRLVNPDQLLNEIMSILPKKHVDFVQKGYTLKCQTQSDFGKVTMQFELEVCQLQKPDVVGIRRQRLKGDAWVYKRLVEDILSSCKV

[8] = molecular target: Maternal embryonic leucine zipper kinase (Homo sapiens) (UniProt Q14680); details: at 10 µM
[9] = molecular target: Misshapen-like kinase 1 (Homo sapiens) (UniProt Q8N4C8); details: at 1 µM
[10] = molecular target: Misshapen-like kinase 1 (Homo sapiens) (UniProt Q8N4C8); details: at 10 µM
[11] = molecular target: T1, Dual specificity mitogen-activated protein kinase kinase 6 (Homo sapiens) (UniProt P52564); details: at 1 µM
T1 sequence (whole entry): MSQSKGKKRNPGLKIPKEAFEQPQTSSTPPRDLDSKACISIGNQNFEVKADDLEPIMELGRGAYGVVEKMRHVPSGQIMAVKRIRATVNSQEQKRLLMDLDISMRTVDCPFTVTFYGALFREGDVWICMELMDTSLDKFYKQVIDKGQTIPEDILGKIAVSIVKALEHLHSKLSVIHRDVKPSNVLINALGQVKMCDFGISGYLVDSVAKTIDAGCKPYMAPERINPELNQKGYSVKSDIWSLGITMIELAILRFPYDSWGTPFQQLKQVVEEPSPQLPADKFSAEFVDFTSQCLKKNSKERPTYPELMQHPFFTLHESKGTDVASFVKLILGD

[12] = molecular target: T1, Dual specificity mitogen-activated protein kinase kinase 6 (Homo sapiens); details: at 10 µM
[13] = molecular target: T2, Dual specificity mitogen-activated protein kinase kinase 7 (Homo sapiens) (UniProt O14733); details: at 1 µM
T2 sequence (whole entry): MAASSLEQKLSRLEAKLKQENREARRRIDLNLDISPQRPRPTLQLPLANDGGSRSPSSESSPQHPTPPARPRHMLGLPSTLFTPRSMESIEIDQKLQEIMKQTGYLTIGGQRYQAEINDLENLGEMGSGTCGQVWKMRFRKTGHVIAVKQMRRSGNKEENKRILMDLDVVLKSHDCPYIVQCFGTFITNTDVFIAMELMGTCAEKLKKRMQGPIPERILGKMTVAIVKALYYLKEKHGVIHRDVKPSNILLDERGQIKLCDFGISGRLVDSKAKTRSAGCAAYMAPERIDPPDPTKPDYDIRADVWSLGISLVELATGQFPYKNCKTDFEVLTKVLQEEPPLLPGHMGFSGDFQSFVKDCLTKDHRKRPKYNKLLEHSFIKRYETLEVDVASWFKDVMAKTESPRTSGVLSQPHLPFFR

[14] = molecular target: T2, Dual specificity mitogen-activated protein kinase kinase 7 (Homo sapiens); details: at 10 µM
[15] = molecular target: Myosin light chain kinase, smooth muscle (Homo sapiens) (UniProt Q15746); details: at 1 µM
[16] = molecular target: Myosin light chain kinase, smooth muscle (Homo sapiens) (UniProt Q15746); details: at 10 µM
[17] = molecular target: Mitogen-activated protein kinase kinase kinase 9 (Homo sapiens) (UniProt P80192); details: at 1 µM
Mitogen-activated protein kinase kinase kinase 9 (Homo sapiens), sequence (P80192 whole entry, looked up): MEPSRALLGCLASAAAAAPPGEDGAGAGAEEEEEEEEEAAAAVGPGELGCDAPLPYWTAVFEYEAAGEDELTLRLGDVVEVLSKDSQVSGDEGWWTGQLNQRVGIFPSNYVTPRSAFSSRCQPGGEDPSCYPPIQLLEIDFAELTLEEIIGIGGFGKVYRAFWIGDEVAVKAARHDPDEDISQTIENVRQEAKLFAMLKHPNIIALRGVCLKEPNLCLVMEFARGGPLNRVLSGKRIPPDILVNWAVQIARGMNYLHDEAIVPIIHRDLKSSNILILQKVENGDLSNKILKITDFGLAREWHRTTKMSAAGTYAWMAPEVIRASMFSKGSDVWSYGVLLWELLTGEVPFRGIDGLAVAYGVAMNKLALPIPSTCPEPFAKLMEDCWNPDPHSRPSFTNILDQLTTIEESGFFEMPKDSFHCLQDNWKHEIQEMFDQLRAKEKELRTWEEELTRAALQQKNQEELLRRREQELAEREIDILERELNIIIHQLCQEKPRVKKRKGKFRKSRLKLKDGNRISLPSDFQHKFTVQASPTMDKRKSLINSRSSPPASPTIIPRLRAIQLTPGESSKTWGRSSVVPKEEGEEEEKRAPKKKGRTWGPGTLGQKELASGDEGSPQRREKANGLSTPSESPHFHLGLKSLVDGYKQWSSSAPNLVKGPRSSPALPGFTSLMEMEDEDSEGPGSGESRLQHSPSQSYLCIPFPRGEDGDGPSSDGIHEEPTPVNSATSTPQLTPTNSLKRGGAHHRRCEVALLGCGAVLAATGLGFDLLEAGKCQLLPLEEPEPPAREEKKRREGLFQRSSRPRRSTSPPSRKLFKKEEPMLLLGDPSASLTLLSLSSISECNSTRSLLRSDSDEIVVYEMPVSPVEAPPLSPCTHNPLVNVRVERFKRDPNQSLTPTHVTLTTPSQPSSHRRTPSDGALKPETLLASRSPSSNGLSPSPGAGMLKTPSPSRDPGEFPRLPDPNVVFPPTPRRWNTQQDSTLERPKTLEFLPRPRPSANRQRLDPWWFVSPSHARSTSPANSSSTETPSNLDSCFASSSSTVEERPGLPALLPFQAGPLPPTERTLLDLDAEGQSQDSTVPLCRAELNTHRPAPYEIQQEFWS

[18] = molecular target: Mitogen-activated protein kinase kinase kinase 9 (Homo sapiens) (UniProt P80192); details: at 10 µM
[19] = molecular target: Serine/threonine-protein kinase MRCK alpha (Homo sapiens) (UniProt Q5VT25); details: at 1 µM
Serine/threonine-protein kinase MRCK alpha (Homo sapiens), sequence (Q5VT25 whole entry): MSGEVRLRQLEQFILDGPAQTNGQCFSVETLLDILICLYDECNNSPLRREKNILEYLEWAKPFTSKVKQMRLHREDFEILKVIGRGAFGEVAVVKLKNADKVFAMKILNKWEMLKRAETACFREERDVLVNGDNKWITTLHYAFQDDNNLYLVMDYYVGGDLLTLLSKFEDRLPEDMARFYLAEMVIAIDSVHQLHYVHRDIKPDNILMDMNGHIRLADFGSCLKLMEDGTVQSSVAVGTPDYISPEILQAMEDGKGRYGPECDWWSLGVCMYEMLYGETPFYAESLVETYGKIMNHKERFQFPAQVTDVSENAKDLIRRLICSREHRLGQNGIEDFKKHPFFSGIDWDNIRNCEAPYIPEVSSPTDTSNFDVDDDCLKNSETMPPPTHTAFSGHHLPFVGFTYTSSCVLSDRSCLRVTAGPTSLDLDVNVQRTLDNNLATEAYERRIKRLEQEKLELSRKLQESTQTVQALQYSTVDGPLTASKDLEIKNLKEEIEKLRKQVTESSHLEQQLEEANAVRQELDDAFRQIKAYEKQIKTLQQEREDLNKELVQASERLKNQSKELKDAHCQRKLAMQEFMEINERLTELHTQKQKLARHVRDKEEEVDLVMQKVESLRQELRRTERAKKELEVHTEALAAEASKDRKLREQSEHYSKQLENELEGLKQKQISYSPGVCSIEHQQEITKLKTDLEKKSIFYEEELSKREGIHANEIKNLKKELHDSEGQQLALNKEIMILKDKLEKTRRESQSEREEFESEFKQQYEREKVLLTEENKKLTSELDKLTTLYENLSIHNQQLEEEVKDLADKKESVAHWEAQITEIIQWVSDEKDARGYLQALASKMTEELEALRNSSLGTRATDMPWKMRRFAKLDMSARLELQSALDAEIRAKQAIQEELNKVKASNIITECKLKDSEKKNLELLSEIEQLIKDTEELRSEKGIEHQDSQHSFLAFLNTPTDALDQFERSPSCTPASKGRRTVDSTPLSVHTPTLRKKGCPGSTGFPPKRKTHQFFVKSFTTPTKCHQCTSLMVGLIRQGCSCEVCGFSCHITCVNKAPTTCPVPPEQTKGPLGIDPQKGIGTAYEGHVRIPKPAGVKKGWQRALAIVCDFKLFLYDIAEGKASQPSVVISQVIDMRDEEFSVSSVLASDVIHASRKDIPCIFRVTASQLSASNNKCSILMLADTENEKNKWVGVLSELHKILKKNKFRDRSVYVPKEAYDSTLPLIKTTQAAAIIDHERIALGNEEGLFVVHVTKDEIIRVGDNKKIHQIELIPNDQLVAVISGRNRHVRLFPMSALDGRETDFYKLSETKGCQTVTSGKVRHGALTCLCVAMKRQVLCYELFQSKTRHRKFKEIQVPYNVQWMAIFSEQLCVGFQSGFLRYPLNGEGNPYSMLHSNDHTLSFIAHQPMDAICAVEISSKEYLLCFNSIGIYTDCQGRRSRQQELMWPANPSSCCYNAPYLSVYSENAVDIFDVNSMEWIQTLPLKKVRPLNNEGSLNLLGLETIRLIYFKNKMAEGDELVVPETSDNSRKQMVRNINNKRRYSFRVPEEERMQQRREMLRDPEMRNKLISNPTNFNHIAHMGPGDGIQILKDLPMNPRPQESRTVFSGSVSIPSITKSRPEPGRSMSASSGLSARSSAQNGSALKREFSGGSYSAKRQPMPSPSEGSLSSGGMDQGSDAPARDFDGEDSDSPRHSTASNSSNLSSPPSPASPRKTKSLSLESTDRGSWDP

[20] = molecular target: Serine/threonine-protein kinase MRCK alpha (Homo sapiens) (UniProt Q5VT25); details: at 10 µM

MAP kinase-activated protein kinase 3 (Homo sapiens), sequence (Q16644 whole entry, looked up): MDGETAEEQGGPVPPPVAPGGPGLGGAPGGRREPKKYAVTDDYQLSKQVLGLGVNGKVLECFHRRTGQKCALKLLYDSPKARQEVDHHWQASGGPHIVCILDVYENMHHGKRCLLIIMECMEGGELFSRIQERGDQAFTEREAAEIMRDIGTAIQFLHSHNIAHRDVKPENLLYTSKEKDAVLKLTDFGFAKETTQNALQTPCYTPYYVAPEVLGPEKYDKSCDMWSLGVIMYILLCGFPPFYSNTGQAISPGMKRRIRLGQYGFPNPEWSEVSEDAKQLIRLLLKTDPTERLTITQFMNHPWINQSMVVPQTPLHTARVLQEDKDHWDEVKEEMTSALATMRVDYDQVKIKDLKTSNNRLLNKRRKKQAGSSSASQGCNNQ

O=C(Nc1cccc(Nc2nccc(Nc3cccc(C(F)(F)F)c3)n2)c1)C1CC1 showed a residual activity [1] of 100%, a residual activity [2] of 107% and a residual activity [3] of 93%. The residual activity [4] was 50%, the residual activity [5] was 106% and the residual activity [6] was 77%. For the same compound, the residual activity [7] was 61%, the residual activity [8] was 63% and the residual activity [9] was 87%. The residual activity [10] was 59%, the residual activity [11] was 76% and the residual activity [12] was 51%. It also gave a residual activity [13] of 85%, a residual activity [14] of 87% and a residual activity [15] of 54%. For the same compound, the residual activity [16] was 66%, the residual activity [17] was 82% and the residual activity [18] was 29%. It also gave a residual activity [19] of 117% and a residual activity [20] of 130%.
CC(C)n1cnc2c(NCc3ccccc3)nc(NCCCO)nc21 gave a residual activity [1] of 90%, a residual activity [2] of 80% and a residual activity [3] of 81%. It also gave a residual activity [4] of 81%, a residual activity [5] of 103% and a residual activity [6] of 110%. The residual activity [7] was 86%, the residual activity [8] was 77% and the residual activity [9] was 108%. The residual activity [10] was 100%, the residual activity [11] was 94% and the residual activity [12] was 74%. The residual activity [13] was 91%, the residual activity [14] was 75% and the residual activity [15] was 93%. For the same compound, the residual activity [16] was 74%, the residual activity [17] was 97% and the residual activity [18] was 73%. The residual activity [19] was 86% and the residual activity [20] was 83%.
In the case of CO[C@H]1[C@@H](OC)C[C@H](C)[C@@H](OC)C2=CC(=O)C=C(NC(=O)/C(C)=C/C=C/[C@H](OC)[C@@H](OC(N)=O)/C(C)=C/[C@@H]1C)C2=O, the residual activity [1] is reported as 85%, the residual activity [2] is reported as 81% and the residual activity [3] is reported as 92%. It also gave a residual activity [4] of 82%, a residual activity [5] of 102% and a residual activity [6] of 95%. It also gave a residual activity [7] of 60%, a residual activity [8] of 63% and a residual activity [9] of 95%. For the same compound, the residual activity [10] was 92%, the residual activity [11] was 72% and the residual activity [12] was 99%. The residual activity [13] was 92%, the residual activity [14] was 88% and the residual activity [15] was 98%. The residual activity [16] was 90%, the residual activity [17] was 92% and the residual activity [18] was 99%. The residual activity [19] was 114% and the residual activity [20] was 92%.
With COc1cc2ncnc(Nc3ccc(O)c(Br)c3)c2cc1OC the residual activity [1] was 106%, the residual activity [2] was 106% and the residual activity [3] was 70%. For the same compound, the residual activity [4] was 54%, the residual activity [5] was 119% and the residual activity [6] was 80%. The residual activity [7] was 73%, the residual activity [8] was 28% and the residual activity [9] was 83%. The residual activity [10] was 47%, the residual activity [11] was 88% and the residual activity [12] was 27%. It also gave a residual activity [13] of 119%, a residual activity [14] of 94% and a residual activity [15] of 71%. The residual activity [16] was 37%, the residual activity [17] was 45% and the residual activity [18] was 11%. For the same compound, the residual activity [19] was 82% and the residual activity [20] was 84%.
In the case of CC(C)n1cnc2/c(=N/c3cccc(Cl)c3)nc(NCCO)[nH]c21, the residual activity [1] is reported as 92%, the residual activity [2] is reported as 116% and the residual activity [3] is reported as 50%. For the same compound, the residual activity [4] was 26%, the residual activity [5] was 81% and the residual activity [6] was 91%. For the same compound, the residual activity [7] was 56%, the residual activity [8] was 16% and the residual activity [9] was 98%. It also gave a residual activity [10] of 69%, a residual activity [11] of 73% and a residual activity [12] of 49%. For the same compound, the residual activity [13] was 80%, the residual activity [14] was 93% and the residual activity [15] was 90%. The residual activity [16] was 30%, the residual activity [17] was 11% and the residual activity [18] was 1%. It also gave a residual activity [19] of 108% and a residual activity [20] of 98%.
Oc1ccc(-c2nc(-c3ccc(F)cc3)c(-c3ccncc3)[nH]2)cc1 was tested, and the residual activity [1] was 105%, the residual activity [2] was 102% and the residual activity [3] was 95%. For the same compound, the residual activity [4] was 97%, the residual activity [5] was 90% and the residual activity [6] was 104%. The residual activity [7] was 92%, the residual activity [8] was 46% and the residual activity [9] was 91%. For the same compound, the residual activity [10] was 49%, the residual activity [11] was 12% and the residual activity [12] was -1%. For the same compound, the residual activity [13] was 80%, the residual activity [14] was 57% and the residual activity [15] was 111%. It also gave a residual activity [16] of 80%, a residual activity [17] of 54% and a residual activity [18] of 12%. It also gave a residual activity [19] of 116% and a residual activity [20] of 103%.
